Here are results for 16 compounds from PubChem BioAssay (Tox21).

Assay [1] in a line: qHTS assay to test for compound auto fluorescence at 535 nm (green) in HEK293 cells (AID 720680). A general note: qHTS replaces the single test concentration by a dilution series.
The nature of assay [2]: qHTS assay to test for compound auto fluorescence at 590 nm (red) in HEK293 cell free culture (AID 720683). In a few lines:
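Red-channel autofluorescence of compounds in culture medium (DMEM, 10% FBS), no cells, measured at 540/590 nm. Rose Bengal sodium is the reference fluorophore for equivalence.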

Assay [3] can be described thus: qHTS assay to test for compound auto fluorescence at 590 nm (red) in HepG2 cell free culture (AID 720684). The method in brief:
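Plate contents were MEM with 10% FBS plus test compound or DMSO, no cells. Fluorescence was recorded with 540 nm excitation and 590 nm emission.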

A short description of assay [4]: qHTS assay to test for compound auto fluorescence at 460 nm (blue) in HepG2 cell free culture (AID 720685). The method in brief: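 Compound (23 nL) or DMSO pinned into cell-free MEM with 10% FBS; blue fluorescence read at 405/460 nm excitation/emission, expressed as auto-fluorescence equivalency to triamterene.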
A short description of assay [5]: qHTS assay to test for compound auto fluorescence at 535 nm (green) in HepG2 cell free culture (AID 720686).
Assay [6] can be described thus: qHTS assay to test for compound auto fluorescence at 460 nm (blue) in HepG2 cells (AID 720687). In a few lines:
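Blue-channel autofluorescence (Ex/Em 405/460 nm, triamterene-equivalent) was measured after 1 hr compound exposure at 37 C, 5% CO2. Cells were HepG2, plated overnight at 37 C in MEM plus 10% FBS.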

The target in assay [7] is Glucocorticoid receptor (Homo sapiens) (UniProt P04150). Put plainly: qHTS assay to identify small molecule agonists of the glucocorticoid receptor (GR) signaling pathway (AID 720691; active = well fitted activation curve with a large enough effect in the signal ratio in the repeat runs, not every such curve was filed as active; the % refers to the signal ratio). The method in brief:
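Agonist mode in a HeLa line carrying a GRE-controlled beta-lactamase reporter. Compounds act for 18 h at 37 C before a 2 h room-temperature FRET substrate step and fluorescence reading.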

Assay [8] can be described thus: qHTS assay to identify small molecule antagonists of the glucocorticoid receptor (GR) signaling pathway - cell viability counter screen (AID 720693). Also: nearly all actives have a fitted effect of over 55% in size.
Assay [9] in a line: qHTS assay for identifying genotoxic compounds that show differential cytotoxicity against isogenic chicken DT40 cell lines with known DNA damage response pathways - wild type cell line (AID 743012). Also: nearly all actives have a fitted effect of over 60% in size. Also: potency is read from the fitted curve at half-maximal effect. The method in brief: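 Cells (DT40 wild type, 300/well) are treated with DMSO-dissolved compounds after a ~0.5 h pre-incubation and kept 40 h at 37 C/5% CO2. Viability is then measured by CellTiter-Glo luminescence following 30 min at room temperature.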

Assay [10] in a line: qHTS assay for identifying genotoxic compounds that show differential cytotoxicity against isogenic chicken DT40 cell lines with known DNA damage response pathways - Rev3 mutant cell line (AID 743014). Also: nearly all actives have a fitted effect of over 55% in size. Also: potency is read from the fitted curve at half-maximal effect.
Assay [11] is described as follows: qHTS assay to identify small molecule antagonists of the androgen receptor (AR) signaling pathway - cell viability counter screen (AID 743033; also: nearly all actives have a fitted effect of over 45% in size).
A short description of assay [12]: qHTS assay to identify small molecule antagonists of the androgen receptor (AR) signaling pathway using the MDA cell line - cell viability counter screen (AID 743041; also: nearly all actives have a fitted effect of over 45% in size). The method in brief:
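R1881-driven MDA-kb2 AR-luc cells, 3,000/well, were dosed with library compounds for 16 h; cell health came from CellTiter-Fluor fluorescence in the reporter wells.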

The nature of assay [13]: qHTS assay to test for compound auto fluorescence at 535 nm (green) in HEK293 cell free culture (AID 720682). In a few lines: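 Green-label autofluorescence (485 nm excitation, 535 nm emission) measured on compound added to cell-free culture medium (DMEM, 10% FBS). Output is expressed relative to fluorescein.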
A short description of assay [14]: qHTS assay for identifying genotoxic compounds that show differential cytotoxicity against isogenic chicken DT40 cell lines with known DNA damage response pathways - Rad54/Ku70 mutant cell line (AID 743015). Also: nearly all actives have a fitted effect of over 60% in size. Also: potency is read from the fitted curve at half-maximal effect.
For assay [15], the target named is Glucocorticoid receptor (Homo sapiens) (UniProt P04150). Put plainly: qHTS assay to identify small molecule antagonists of the glucocorticoid receptor (GR) signaling pathway (AID 720692; active = well fitted inhibition curve with a large enough effect in the signal ratio in the repeat runs, not every such curve was filed as active; the % refers to the signal ratio). In a few lines:
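Cells plated, rested 4 h at 37 C/5% CO2; compounds in DMSO pin-transferred; dexamethasone added to 5 nM final; 18 h at 37 C; B/G FRET substrate added, 2 h room temperature; fluorescence measured.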

The target in assay [16] is Androgen receptor (Homo sapiens) (UniProt P10275). Put plainly: qHTS assay to identify small molecule antagonists of the androgen receptor (AR) signaling pathway (AID 743035; active = well fitted inhibition curve with a large enough effect in the signal ratio in the repeat runs, not every such curve was filed as active; the % refers to the signal ratio). In a few lines: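 Antagonism is scored as loss of R1881-driven beta-lactamase reporter expression in HEK293 cells carrying the reporter under a UAS element, after 16 h co-treatment at 37C and a 2 h room-temperature FRET substrate read.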

Assay [17] has the same target. Briefly: qHTS assay to identify small molecule agonists of the androgen receptor (AR) signaling pathway (AID 743036; active = well fitted activation curve with a large enough effect in the signal ratio in the repeat runs, with a control signal flat, not every such curve was filed as active; the % refers to the signal ratio). In a few lines: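 AR-UAS-bla HEK293 cells, plated 4 h before dosing, were treated with compound for 16 h at 37C. beta-Lactamase reporter read after 2 h with LiveBLAzer B/G FRET substrate at room temperature.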
For assay [18] the target is unchanged. Put plainly: qHTS assay to identify small molecule agonists of the androgen receptor (AR) signaling pathway using the MDA cell line (AID 743040; also: nearly all actives have a fitted effect of over 20% in size; also: potency is read from the fitted curve at half-maximal effect). The method in brief:
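After a 5 h incubation at 37C and 0% CO2, MDA-kb2 reporter cells were dosed with compounds in DMSO and kept 16 h under the same conditions. Luciferase activity was then read as luminescence with ONE-Glo.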

The target is the same in assay [19]. Put plainly: qHTS assay to identify small molecule antagonists of the androgen receptor (AR) signaling pathway using the MDA cell line (AID 743042; also: nearly all actives have a fitted effect of over 55% in size). The method in brief:
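Antagonist mode: compounds plus R1881 agonist added to MDA-kb2 AR-luc cells, incubated 16 h at 37C. Luciferase reporter luminescence quantified, with multiplexed CellTiter-Fluor readout for cell viability.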

Assay [20] is described as follows: qHTS assay to test for compound auto fluorescence at 460 nm (blue) in HEK293 cell free culture (AID 720681). In a few lines:
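Blue fluorescence (Ex 405/Em 460 nm, triamterene-equivalent) was read immediately after pin transfer of compound or DMSO into medium (DMEM, 10% FBS) without cells.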

Several values for one entry are separate records, joined by “and”; a condition that tells them apart may be missing. Identical values can stand only once. Inconclusive results are not listed. Activity calls are given as the source filed them. Unless noted, calls follow the shape of the dose curve; as a rule, active = well fitted curve in the direction sought with a large enough effect in the repeat runs; inconclusive = weak or mixed curves; inactive = no such curve, though single readings can be large; an effect the other way counts as inactive or inconclusive.

Chain of Androgen receptor (Homo sapiens) (P10275 whole entry, looked up): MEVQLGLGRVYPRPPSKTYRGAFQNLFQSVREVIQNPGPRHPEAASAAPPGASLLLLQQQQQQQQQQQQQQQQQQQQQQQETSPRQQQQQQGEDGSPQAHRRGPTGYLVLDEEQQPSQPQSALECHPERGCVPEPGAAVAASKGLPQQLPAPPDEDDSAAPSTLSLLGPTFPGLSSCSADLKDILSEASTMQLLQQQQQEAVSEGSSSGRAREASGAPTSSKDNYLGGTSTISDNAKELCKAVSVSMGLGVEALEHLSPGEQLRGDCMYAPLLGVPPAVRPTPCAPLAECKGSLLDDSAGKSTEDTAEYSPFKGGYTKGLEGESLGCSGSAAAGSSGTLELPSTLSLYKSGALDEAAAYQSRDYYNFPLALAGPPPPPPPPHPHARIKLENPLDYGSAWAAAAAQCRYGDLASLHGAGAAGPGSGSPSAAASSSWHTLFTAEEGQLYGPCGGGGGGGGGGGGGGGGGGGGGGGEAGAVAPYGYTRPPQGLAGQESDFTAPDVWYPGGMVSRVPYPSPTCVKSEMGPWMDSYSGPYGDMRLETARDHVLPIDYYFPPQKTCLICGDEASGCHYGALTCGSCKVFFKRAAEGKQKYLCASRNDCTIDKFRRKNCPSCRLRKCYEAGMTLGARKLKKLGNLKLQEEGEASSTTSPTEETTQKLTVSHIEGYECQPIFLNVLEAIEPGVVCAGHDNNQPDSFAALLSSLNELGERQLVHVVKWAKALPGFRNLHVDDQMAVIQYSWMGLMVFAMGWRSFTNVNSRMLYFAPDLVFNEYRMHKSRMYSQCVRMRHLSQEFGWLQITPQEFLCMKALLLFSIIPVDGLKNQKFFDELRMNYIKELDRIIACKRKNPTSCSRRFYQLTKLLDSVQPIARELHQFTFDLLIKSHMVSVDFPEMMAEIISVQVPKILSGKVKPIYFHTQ
Chain of Glucocorticoid receptor (Homo sapiens) (P04150 whole entry, looked up): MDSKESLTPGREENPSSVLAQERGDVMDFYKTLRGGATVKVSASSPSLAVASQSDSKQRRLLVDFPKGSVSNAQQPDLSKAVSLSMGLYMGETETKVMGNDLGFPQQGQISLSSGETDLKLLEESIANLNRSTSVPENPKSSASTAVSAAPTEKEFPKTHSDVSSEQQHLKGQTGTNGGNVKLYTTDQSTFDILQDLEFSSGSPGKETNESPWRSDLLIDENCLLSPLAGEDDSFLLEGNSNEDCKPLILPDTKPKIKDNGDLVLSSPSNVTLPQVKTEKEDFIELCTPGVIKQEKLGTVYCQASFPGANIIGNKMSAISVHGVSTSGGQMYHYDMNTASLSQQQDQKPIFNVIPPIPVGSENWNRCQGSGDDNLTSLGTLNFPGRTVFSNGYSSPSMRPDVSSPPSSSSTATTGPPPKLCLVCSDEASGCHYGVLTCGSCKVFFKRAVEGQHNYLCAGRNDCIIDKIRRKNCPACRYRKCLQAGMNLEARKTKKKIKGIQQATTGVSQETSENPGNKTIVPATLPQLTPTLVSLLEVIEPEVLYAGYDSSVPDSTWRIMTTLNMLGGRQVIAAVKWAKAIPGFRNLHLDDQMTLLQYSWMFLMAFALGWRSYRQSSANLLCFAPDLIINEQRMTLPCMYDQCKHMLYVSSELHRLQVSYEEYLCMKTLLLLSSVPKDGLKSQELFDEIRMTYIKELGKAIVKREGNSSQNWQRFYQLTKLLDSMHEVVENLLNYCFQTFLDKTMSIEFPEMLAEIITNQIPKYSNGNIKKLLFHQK

Take `Nc1nc(CC(=O)O)cs1`: the call in assay [1], in [2], in [3] and in assay [5] was inactive. Also, the Potency result in assay [4], in [6], in assay [7], in assay [8], in [9] and in assay [10] was “inactive” each time. Besides, the Potency entry in assay [11] and in assay [12] was “inactive” each time.

Consider `N#CCCNCCC#N`, for which the compound was classed as inactive in [1], in [13], in assay [2], in assay [3] and in [5]. Moreover, the Potency entry in assay [4], in assay [6], in assay [8], in assay [9], in [10] and in assay [14] was “inactive” throughout. Also, the Potency result in assay [11] and in assay [12] was “inactive” throughout.

`Cc1ccc(C(=O)C(C)CN2CCCCC2)cc1` (centres undefined): the result in [1], in [2], in assay [3] and in assay [5] was inactive. For the same compound, the Potency entry in assay [4], in [6], in assay [8], in assay [11] and in assay [12] was “inactive” each time. Moreover, the Potency in [9] is 23.7 µM (active) and 26.6 µM (active); in [10] it was 29.8 µM (active); in assay [14] it was 26.6 µM (active).

As for `CC(C)CCCC(C)CCO` (centres undefined), the compound was classed as inactive in [1], in assay [13], in [2], in assay [3], in [5] and in assay [17]. The Potency entry in [4], in [6], in [7], in assay [15], in assay [8] and in [16] was “inactive” each time. The Potency entry in assay [18], in assay [12] and in assay [19] was “inactive” each time.

On to `C=CC(C)(CCC=C(C)C)OC(=O)c1ccccc1` (centres undefined), for which the outcome in [1], in [13], in [2], in assay [3] and in assay [5] was inactive. Further, the Potency result in assay [4], in [6], in [7], in [15], in [8] and in [9] was “inactive” in each case. The Potency result in [11] and in assay [12] was “inactive” in each case. The Potency in assay [10] is 24.3 µM (active).

On to `CCCCCOC(=O)COc1cc(N2C(=O)C3=C(CCCC3)C2=O)c(F)cc1Cl`, for which the compound was classed as inactive in assay [1], in assay [13], in assay [2], in assay [3] and in [5]. Moreover, the Potency entry in assay [4], in [6], in assay [7], in [15], in assay [8] and in assay [10] was “inactive” throughout. Also, in assay [12], the Potency result is “inactive”.

As to `CC(=O)O[C@@H]1C(=O)O[C@@H]2[C@H]1OC(=O)[C@@H]2OC(C)=O`, the call in assay [1], in assay [13], in [2], in [3] and in assay [5] was inactive. Also, the Potency result in assay [4], in [6], in [7], in [15], in assay [8] and in assay [11] was “inactive” throughout. Moreover, in assay [12], the Potency entry was “inactive”. In addition, the Potency in assay [9] and in [14] was 26.6 µM (active) in each case.

For the compound `Nc1ccc(C(=O)Nc2ccccc2N)cc1`, the result in assay [1], in assay [13], in assay [2], in assay [3] and in assay [5] was inactive. The Potency result in [4], in assay [6], in assay [8], in assay [11] and in [12] was “inactive” in each case. For the same compound, the Potency in [9] was 1.5 µM (active); in assay [10] it was 0.422 µM (active); in assay [14], 1.88 µM (active); in [18], 10.6 µM (active).

Consider `O=C(O)/C=C/c1cnc[nH]1`, for which the result in assay [1], in assay [13], in [2], in [3] and in assay [5] was inactive. In addition, the Potency result in assay [4], in assay [6], in [7], in assay [15], in assay [8] and in assay [9] was “inactive” in each case. For the same compound, the Potency entry in assay [10], in [14], in assay [11] and in [12] was “inactive” each time.

Turning to `Cl/C(=C\n1cncn1)c1ccc(Cl)cc1Cl`, the outcome in assay [1], in assay [13], in assay [2], in [3] and in assay [5] was inactive. Also, the Potency entry in assay [4], in assay [6], in [8], in assay [9], in assay [10] and in assay [11] was “inactive” throughout.

Take `CCCCOC(O)CC` (centres undefined): the outcome in assay [1], in assay [2], in [3], in [5] and in assay [17] was inactive. The Potency result in assay [4], in assay [6], in [7], in assay [15], in assay [8] and in [9] was “inactive” throughout. Further, the Potency result in assay [10], in [11], in assay [18], in assay [12] and in assay [19] was “inactive” throughout.

With `COC(Cc1ccccc1)OC`, the compound was classed as inactive in [1], in assay [2], in [3] and in [5]. The Potency result in assay [4], in [6], in assay [7], in assay [15], in assay [8] and in assay [10] was “inactive” in each case. The Potency result in assay [14], in assay [11] and in assay [12] was “inactive” each time.

In the case of `Cc1occc1S`, the outcome in assay [1], in assay [13], in assay [2], in [3] and in assay [5] was inactive. Besides, the Potency result in [4], in [6], in assay [7], in [15], in assay [8] and in [11] was “inactive” in each case. Further, in [12], the Potency entry was “inactive”. Besides, the Potency in assay [9] is 54.5 µM (active); in [10] it was 61.1 µM (active).

Turning to `CC(=O)/C=C/C1C(C)=CCCC1(C)C` (centres undefined), the result in assay [1], in [2], in assay [3] and in assay [5] was inactive. The Potency result in assay [20], in assay [4], in assay [6], in [8], in assay [10] and in [14] was “inactive” in each case. Besides, the Potency entry in assay [12] was “inactive”.

For the compound `O=C(CC(=O)c1ccccc1)c1ccccc1`, the call in assay [1], in [13], in [2], in assay [3] and in [5] was inactive. Further, the Potency result in assay [4], in assay [6], in assay [7], in assay [15], in assay [8] and in assay [11] was “inactive” throughout. In addition, the Potency entry in [12] was “inactive”. Further, the Potency in assay [9] is 36.9 µM (active); in assay [10], 26.2 µM (active); in assay [14], 23.3 µM (active).

For `CC(C)CCCCCCOC(=O)c1ccc(C(=O)OCCCCCCC(C)C)c(C(=O)OCCCCCCC(C)C)c1`, the compound was called inactive in assay [1], in assay [13], in assay [2], in [3] and in assay [5]. The Potency entry in [4], in assay [6], in assay [8], in assay [9], in assay [10] and in assay [14] was “inactive” each time. The Potency result in assay [11] and in assay [12] was “inactive” each time.
